Test results reported in PubChem BioAssay AID886 (National Center for Advancing Translational Sciences (NCATS), 2007).
In all, about 73,000 compounds went through this assay and about 2,500 (3.4%) were called active. Not shown: some 7% with an inconclusive outcome. Calls come from the whole dose curve; as a rule, active = well fitted inhibition curve with a large enough effect; inconclusive = small, poorly fitted or top-dose-only effect; inactive = no such curve, though single readings can be large or run the other way. The entries come from a sample that favours actives as a whole.

Each molecule was assayed against 3-hydroxyacyl-CoA dehydrogenase type-2 (Homo sapiens) (UniProt Q99714) (assay: qHTS Assay for Inhibitors of HADH2 (Hydroxyacyl-Coenzyme A Dehydrogenase, Type II)). Settings: recombinant HADH2, NADH fluorescence, beta-hydroxybutyryl-CoA; series mostly up to 57.1 µM; activity change, negative = inhibition: at the top concentration.
Chain of 3-hydroxyacyl-CoA dehydrogenase type-2 (Homo sapiens) (Q99714 whole entry, looked up): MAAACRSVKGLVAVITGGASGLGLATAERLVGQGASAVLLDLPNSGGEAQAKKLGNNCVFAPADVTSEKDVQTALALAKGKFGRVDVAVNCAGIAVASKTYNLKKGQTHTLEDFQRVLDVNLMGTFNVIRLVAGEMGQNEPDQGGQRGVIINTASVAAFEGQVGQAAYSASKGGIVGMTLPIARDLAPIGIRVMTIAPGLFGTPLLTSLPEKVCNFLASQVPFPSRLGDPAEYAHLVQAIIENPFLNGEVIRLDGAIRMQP
Chain of 3-hydroxyacyl-CoA dehydrogenase type-2 (Homo sapiens) (Q99714 whole entry, looked up): as above
How it was run: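 Buffer 100 mM Tris-HCl pH 9.0/0.01% Tween-20; HADH2 20 nM; NAD+ 1 mM; beta-hydroxybutyryl-CoA 90 uM (all final). 15 min cpd preincubation, RT.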
% is set by controls: 0 for no effect and ±100 for the full control effect; potency is the fitted concentration of half-maximal effect.
Note: nearly all actives have a fitted effect of over 60% in size.

| SMILES | activity change, negative = inhibition | Potency |
| --- | --- | --- |
| O=C(COC(=O)c1ccc(Oc2ccccc2)cc1)Nc1nnc(-c2ccccc2)o1 | 2.91% (inactive) |  |
| Oc1ccc(-c2csc(Nc3cccnc3)n2)cc1 | -8.12% (inactive) |  |
| N[C@H](C(=O)O)c1ccc(C(=O)O)c(O)c1 |  | 31.6 µM (active) |
| CO[C@@H]1/C=C\O[C@]2(C)Oc3c(C)c(O)c4c(O)c(c(CN(C)C)c(O)c4c3C2=O)NC(=O)/C(C)=C\C=C[C@@H](C)[C@@H](O)[C@H](C)[C@@H](O)[C@H](C)[C@H](OC(C)=O)[C@@H]1C | -4.82% [at 11.4 µM] (inactive) |  |
| COCCCn1c2nc3ccccc3nc2c2c(=O)n(Cc3ccc(Cl)cc3)c(C)nc21 | 12% (inactive) |  |
| O=C(O)/C(=C/c1c(C(=O)O)[nH]c2cc(Cl)cc(Cl)c12)c1ccccc1 | -3.85% (inactive) |  |
| c1ccc2sc(SCCSc3nc4ccccc4s3)nc2c1 | 16.5% [at 11.4 µM] (inactive) |  |
| COc1ccc(C[C@H](N)C(=O)N[C@@H]2[C@H](O)[C@H](n3cnc4c(N(C)C)ncnc43)O[C@@H]2CO)cc1 | -1.06% [at 25.6 µM] (inactive) |  |
| CC(=O)Nc1cccc(-c2cnc3ccccc3n2)c1 | 12.1% (inactive) |  |
| Cc1cc(C)cc(C#CC2C=CC(Oc3ccc(C4CCCC4)cc3)C(CO)O2)c1 (stereo unspecified) | 10.7% [at 11.4 µM] (inactive) |  |
| Cc1cccc(C(=O)O)c1 | 4.88% (inactive) |  |
| COC(=O)[C@@]1(Cc2ccc(F)cc2)[C@@H]2[C@@H](CC(=O)[C@H]2CC(=O)C(=O)N2CCCC2)CN1C(=O)c1ccccc1 | -3.47% (inactive) |  |
| O=C1OCCC=C1[C@@H](O)CCc1ccccc1 | -6.14% [at 11.4 µM] (inactive) |  |
| c1ccc(-c2cn3cccnc3n2)cc1 |  | 12.6 µM (active) |
| COc1ccc(CCn2c(-c3ccco3)nc3nc4ccccc4nc32)cc1OC | -13.7% (inactive) |  |
| Nc1ccc2c3c(cccc13)C(=O)NC2=O | 12.8% (inactive) |  |

| SMILES | activity change, negative = inhibition | Potency |
| --- | --- | --- |
| CN(CCc1ccccn1)S(=O)(=O)c1ccc2c3c(cccc13)C(=O)N2 |  | 31.6 µM (active) |
| c1n[nH]c(NCc2ccc3c(c2)OCO3)n1 | 3.73% (inactive) |  |
| CCCc1nc2ccccc2c(C(=O)OCc2nnc(-c3cc(OC)c(OC)c(OC)c3)o2)c1CC | 11% (inactive) |  |
| O=C(O)[C@@H](S)[C@H](S)C(=O)O |  | 1 µM (active) |
| O=C1NC(=O)[C@@](Cc2ccccc2)(c2cccnc2)N1 | 1.4% [at 11.4 µM] (inactive) |  |
| CN1CCC(CNC(=O)c2ccc(-n3c(=O)c(=O)[nH]c4ccccc43)cc2)CC1 | -0.499% (inactive) |  |
| COc1cccc([C@H](O)Cn2cc(-c3ccc(CON=C(C)C)cc3)nn2)c1 | 4.01% [at 11.4 µM] (inactive) |  |
| CCOc1nc(OCC)nc(-n2cc(-c3ccccc3)nn2)n1 | 5.08% (inactive) |  |
| Cc1cccn2c(=O)c3cc(C(=O)N4COCC4(C)C)n(C)c3nc12 |  | 25.1 µM (active) |
| O=c1cc(-c2ccccc2)nc(N2CCCCC2)[nH]1 | -16.5% (inactive) |  |
| CO/N=C\[C@@H](C)[C@H](OCc1ccccc1)C(C)C | 2.33% [at 11.4 µM] (inactive) |  |
| Fc1ccc(-c2nnc3sc(-c4ccc5c(c4)OCO5)nn23)cc1 |  | 25.1 µM (active) |
| CN(C)CCSS(=O)(=O)O | 9.41% [at 11.4 µM] (inactive) |  |
| CS(=O)(=O)N1CCC2(CCN(c3ccncc3)CC2)CC1 | 2.81% (inactive) |  |
| O=C(CS(=O)(=O)Cc1ccccc1)NCC1CCCO1 (stereo unspecified) | 3.24% (inactive) |  |
